Assay outcomes deposited in PubChem BioAssay by several laboratories.
TMEM16A act = activates or potentiates the mouse TMEM16A chloride channel; 340,000 compounds, 0.3% hits; HEK293 TMEM16A/YFP-H148Q/I152L, iodide quench fluorescence; stronger effect = lower value; AID 623877; B-score at 10 µM; Q8BHY3;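 active = fluorescence-ratio B-score plate-corrected deviation score at least 3 library SD below zero, with starting fluorescence score within 5 deviations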;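 also: channel opened by trigger with iodide after compound preincubation; score built on the fluorescence ratio of max minus min over baseline; more negative score means more quench and so TMEM16A activation or potentiation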
cardiac RTF act = increases calcium sensitivity of human cardiac regulated thin filaments; IANBD-labeled TnC RTF fluorescence at EC20 calcium; 0% EC20 calcium, 100% full calcium; AID 493008; P19429+P45379; activation, % at 7.2 µM; 340,000 compounds, 0.24% hits;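 active = activation above the mean over all tested compounds plus 3 SD, cut at about 30% in these data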;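 also: rise in fluorescence read as greater calcium sensitivity of cardiac thin filaments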
CRFR2-BP ag = agonists of human CRF-binding protein/CRF-R2 receptor complex. HEK293 CRF-R2/CRF-BP, calcium dye fluorescence (FLIPR); percent of saturating CRF peptide response. activation, % at 13.2 µM. 350,000 compounds, 0.46% hits. AID 588473;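 active = activation of at least 50%, plus an integration ratio under a set limit after plate pattern correction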;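 also: plate controls were neutral control wells without compound for no effect and CRF at EC100 for full effect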
ANO1 block = blocks the mouse calcium-activated chloride channel TMEM16A. Q8BHY3. HEK293 TMEM16A/YFP iodide influx fluorescence, ionomycin. normalized B-score (activity score, 25-100; higher = stronger inhibition) at 10 µM. 310,000 compounds, 1.2% hits;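 active = ratio plate-corrected score three or more library SD toward inhibition, starting fluorescence score within five deviations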;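 also: score derived from kinetic fluorescence span divided by baseline fluorescence per well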
Cardiac RTF inh = cardiac RTF calcium desensitization; P19429+P45379; IANBD-labeled cardiac RTF, Ca2+ fluorescence; inhibition, % at 7.15 µM; 340,000 compounds, 0.12% hits; AID 493244;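 active = inhibition above the mean inhibition of all tested compounds plus 3 SD, cut at about 17% in these data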;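 also: assay run at fixed EC70 calcium of 1.6 mM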
CRFBP-R2 block = antagonists of CRF-binding protein/CRF-R2 receptor complex; AID 588475; 350,000 compounds, 0.59% hits; inhibition, % at 11.8 µM; HEK293 CRF-R2/CRF-BP, CRF-induced calcium fluorescence;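 active = inhibition of the ligand-induced calcium signal above about 50% at the single tested concentration, limit read from the data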
* hit, by the source's call; i = inactive; nt = not tested or not shown. Rows were chosen to be rich in hits. Some 2.4% of all compounds tested hit in one or more screens of this group.

SMILES | TMEM16A act | cardiac RTF act | CRFR2-BP ag | ANO1 block | Cardiac RTF inh | CRFBP-R2 block
CC(Oc1ccc(Cl)cc1)C(=O)N(C)CC(=O)Nc1ccc(N2CCOCC2)cc1 (stereo not drawn) | i | -1 | 0 | i | -4 | -1
O=C(O)c1ccc(Cl)c(S(=O)(=O)Nc2ccc(OCc3ccccc3)cc2)c1 | i | -1 | 1 | i | 1 | -7
CCCCc1ccc(NC(=S)NCc2cccc(OC)c2)cc1 | i | -8 | 2 | 100* | 7 | -27
Cc1ccc(S(=O)(=O)C(C#N)c2nc3ccccc3nc2N2CCCC2)cc1 (stereo not drawn) | i | 3 | 56* | i | -19 | -55
CC(C)(C)OC(=O)COc1cc(OCC(=O)OC(C)(C)C)c2c(=O)cc(-c3ccccc3)oc2c1 | i | 3 | 1 | 100* | -4 | -8
Cc1cc2oc(=O)cc(-c3ccccc3)c2c(C)c1-c1ccc(O)cc1 | i | -3 | 0 | nt | 1 | 50*
O=C1Nc2ccc(Cl)cc2[C@@](C#CC2CC2)(C(F)(F)F)O1 | nt | nt | nt | 100* | nt | nt
Cc1ccc(S(=O)(=O)N2CCN(c3ncnc4scc(-c5ccccc5)c34)CC2)cc1 | -31* | 3 | 127* | nt | -7 | -103
Clc1ccc(-c2nnc3sc(-c4ccc(Br)o4)nn23)cc1 | i | 2 | 53* | i | -16 | -115
CCN1CCN(CC(=O)Nc2ccc(Cl)c(S(=O)(=O)N(C)C)c2)CC1 | i | -2 | -1 | i | -6 | 11
COc1ccccc1N1C(=O)C2C(C(=O)c3ccccc3)=NN(c3ccc(Br)cc3)C2C1=O (stereo not drawn) | i | nt | 40 | i | nt | -17
N#C/C(=C/c1ccc(N2CCCCC2)o1)c1cccc(F)c1 | i | 14 | 5 | i | -9 | 3
CCOc1ccc(S(=O)(=O)N2CCOCC2)cc1NC(=O)CSCC(=O)Nc1ccc(OC)cc1 | i | -1 | -3 | nt | -6 | -9
CCN(CC)S(=O)(=O)c1cccc(-c2nnc(SCC(=O)c3cc(C)n(C)c3C)o2)c1 | i | 1 | 0 | i | -3 | -9
COc1ccc2cc(C#N)c(N3CCOCC3)nc2c1 | i | 4 | -7 | i | -6 | 10
NC(=S)N/N=C\c1ccccc1OCc1ccccc1 | i | 1 | -3 | i | 0 | 37
CC(C)(C)C(=O)N1CCN(c2ccc(Cl)cc2[N+](=O)[O-])CC1 | i | -9 | 2 | i | 14 | -9
CC1(C)C[C@H]2C3=CCC4[C@@]5(C)CC[C@H](O)[C@@](C)(CO)C5CC[C@@]4(C)[C@]3(C)C[C@@H](O)[C@@]2(CO)[C@@H](O)[C@@H]1O (stereo partly drawn) | i | 1 | -1 | nt | 1 | 1
CN(C)c1ccc(/C=C2\C(=N)N3N=C(CC(=O)N4CCCCC4)SC3=NC2=O)cc1 | -5.5* | 29 | 55* | i | -20 | -65
Cc1ccc2c(c1C)C(=O)C(=O)N2 | i | 0 | 2 | nt | -2 | 8
COc1ccc(C(C)=O)cc1COC(=O)c1cc(C)oc1C | -11* | 0 | -1 | i | 1 | 25
CCOC(=O)C1CCN(C(=O)c2ccc3c(c2)NC(=O)/C(=C/c2ccccc2)S3)CC1 | -50* | -6 | 2 | i | -4 | 1
O=C(CSc1n[nH]c(-c2ccccc2)n1)NCc1cccc(C(=O)O)c1 | i | 1 | 0 | i | -1 | 12
CCn1c(SCC(=O)Nc2cccc(C)n2)nc2c1c(=O)n(C)c(=O)n2C | i | 0 | 1 | i | 6 | -8
CSCCC(NC(=O)c1ccco1)C(=O)OCc1cc([N+](=O)[O-])cc2c1OCOC2 (stereo not drawn) | i | -8 | 56* | i | -7 | -44
SMILES | TMEM16A act | cardiac RTF act | CRFR2-BP ag | ANO1 block | Cardiac RTF inh | CRFBP-R2 block
Cc1nc2ccc(NC(=S)N3CCOCC3)cc2nc1C | i | 2 | -2 | i | 1 | 12
CSc1ccccc1NC(=O)c1cc(CC(C)C)on1 | i | 13 | 0 | i | 0 | 63*
CCOC(=O)c1ccc(NC(=S)NCc2ccc(F)cc2)cc1 | i | -2 | 7 | i | 2 | 10
C=C1CCN([C@@H](CC(C)C)C(=O)NCCC(C)C)S(=O)(=O)c2ccccc21 | i | 8 | 0 | i | -5 | -1
COC(=O)C1=C(C)NC(C)=C(C(=O)OC)C1/C=C/c1ccccc1 | i | -7 | -1 | i | -4 | 53*
COc1ccc(O)c(C(=O)c2cc(C#N)c(=O)n(-c3ccc(Cl)cc3)c2)c1 | -4.6* | 4 | 31 | i | -6 | 4
Clc1ccc(-c2nnc3sc(-c4ccc(Br)o4)nn23)c(Cl)c1 | i | 1 | -1 | i | -1 | 15
COc1ccc(NC(=O)CSC2=NCCN2)cc1 | i | -2 | 1 | i | -5 | -6
Cc1cc2c(=O)n(Cc3ccco3)c(SCC(=O)c3ccc(Cl)s3)nc2s1 | i | 10 | -2 | 25* | -8 | 19
C=CCOc1ccc(CNn2nnnc2N)cc1 | -14* | 8 | -2 | i | -12 | -6
O=C(C1CCN(S(=O)(=O)c2cccc3cccnc23)CC1)N1CCN(c2ccccc2)CC1 | i | 1 | 0 | i | 3 | 18
Nc1ccc2c(c1)Oc1ccccc1C=C2 | -5.3* | -2 | 3 | i | -9 | -12
Cc1c(S(=O)(=O)N2CCCCC2)c(=O)n(C)c(=O)n1C | i | -1 | 0 | i | 3 | -4
S=C(NCc1ccccc1)Nc1ccc(Cl)cc1 | i | -4 | 8 | i | -7 | 57*
COCCn1c(=O)[nH]c(=O)c2cc(C(=O)c3cc(Cl)ccc3O)cnc21 | i | 1 | 99* | i | 6 | -9
O=C1NC(=S)S/C1=C\c1coc2ccccc2c1=O | i | -7 | 1 | i | -6 | -13
COc1ccc(CNC(=O)[C@H](C)N2C(=O)N3CCc4c([nH]c5ccccc45)[C@@]3(C)C2=O)cc1OC | -13* | 10 | -1 | i | -7 | -9
COc1cc(Cl)c(NS(=O)(=O)c2cc3[nH]c(=O)c(=O)[nH]c3cc2C)c(OC)c1 | i | -6 | -1 | i | -3 | -9
CC[n+]1ccc(/C=C/c2c[nH]c3ccccc23)cc1 | i | 102* | 61* | i | -120 | -46
CC1(C)CC[C@]2(C(=O)O[C@@H]3OC(CO)[C@@H](O)[C@H](O)[C@H]3O)CC[C@]3(C)C(=CCC4[C@@]5(C)CC[C@H](O[C@@H]6OC(C(=O)O)[C@@H](O)[C@H](O)[C@H]6O)C(C)(C)C5CC[C@]43C)[C@@H]2C1 (stereo partly drawn) | -8.8* | 0 | 48 | nt | -11 | -78
COc1ccccc1C(=O)NC(=S)NNC(=O)c1sc2ccccc2c1Cl | -7.8* | -3 | 251* | 100* | -6 | -254
